Measured values taken from PubChem BioAssay AID2284349 (EPA ToxCast).
Inconclusive results are not listed. The source made the active and inactive calls. How the source made its calls: active means hit-call score of the fitted dose curve at least 0.9, where 1 is the maximum; inconclusive means response in the unintended direction; inactive means score below 0.9.

The compounds below were run against frog Peroxisome Proliferator-activated Receptor-gamma (PPARg), pparg (gene 397769) (UniProt P37234) (assay: ATG_frPPARg_EcoTox2: Attagene TRANS-FACTORIAL EcoTox-2 HepG2 Assay for frog Peroxisome Proliferator-activated Receptor-gamma (PPARg)).
Sequence of frog Peroxisome Proliferator-activated Receptor-gamma (PPARg), pparg (gene 397769) (P37234 whole entry, looked up): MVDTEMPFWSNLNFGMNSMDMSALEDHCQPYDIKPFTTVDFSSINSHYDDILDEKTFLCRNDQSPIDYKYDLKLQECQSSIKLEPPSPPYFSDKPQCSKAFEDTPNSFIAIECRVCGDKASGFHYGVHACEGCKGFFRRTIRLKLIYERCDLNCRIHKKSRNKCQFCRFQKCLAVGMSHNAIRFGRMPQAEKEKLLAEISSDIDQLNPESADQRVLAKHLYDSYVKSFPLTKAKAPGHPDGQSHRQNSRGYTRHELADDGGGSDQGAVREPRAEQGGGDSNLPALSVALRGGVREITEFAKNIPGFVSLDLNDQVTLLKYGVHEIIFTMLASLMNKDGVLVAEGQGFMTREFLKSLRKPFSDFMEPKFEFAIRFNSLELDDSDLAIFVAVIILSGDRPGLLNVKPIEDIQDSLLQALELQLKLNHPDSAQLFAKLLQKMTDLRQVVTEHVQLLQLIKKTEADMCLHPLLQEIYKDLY
Method: ATG_EcoTox2 is a cell-based, multiplexed assay created by modifying the existing Attagene TRANS-FACTORIAL system to include a panel of nuclear receptors from some or all the following species: human (Homo sapiens), african clawed frog (Xenopus laevis), rainbow trout (Oncorhynchus mykiss), japanese medaka (Oryzias latipes), and zebrafish (Danio rerio). The ECOTOX2-FACTORIAL format uses HepG2, a human liver cell line, with measurements taken at 24 hours after chemical dosing in a 24-well plate. ATG_frPPARg_EcoTox2 is one of 29 assay components calculated in the ATG_EcoTox2 assay. It is designed to make measurements of mRNA induction, a form of inducible reporter, as detected with fluorescence intensity signals by Reverse transcription polymerase chain reaction (RT-PCR) and Capillary electrophoresis technology.The assay endpoint ATG_frPPARg_EcoTox2 was analyzed in the positive analysis fitting direction relative to DMSO as the negative control and baseline of activity. Using a type of inducible reporter, measures of mRNA for gain-of-signal activity can be used to understand the reporter gene at the transcription factor-level as they relate to the gene PPARg. Furthermore, this assay endpoint can be referred to as a primary readout, because this assay has produced multiple assay endpoints where this one serves a reporter gene function. To generalize the intended target to other relatable targets, this assay endpoint is annotated to the nuclear receptor intended target family, where the subfamily is non-steroidal.
Human liver HepG2 cells are transiently transfected with multiple reporter transcription units (MRTUs) in 6-well plates using FuGene 6 reagent (Roche; 3 ml FuGene/1 mg DNA). The MRTU constructs are regulated by a cis-regulating element (promoter). Each RTU expresses a GAL4-UAS that regulates the transcription of a nearby target reporter gene sequence. A major difference between the CIS and TRANS system is that in CIS activities of endogenous TFs are measured, whereas the TRANS assay evaluates changes in activities of exogenous, chimeric NR-Gal4 proteins. […] At the end of 24 hour incubation, total RNA was isolated using TriZol reagent (Invitrogen). The isolated RNA is then reverse-transcribed using oligo(dT) primer and Mo-MLV reverse transcriptase (Invitrogen) with DNAse I (Ambion) treatment for 30 min. The one-tenth of the produced cDNA was amplified by PCR using Taq DNA polymerase (Invitrogen) and two reporter sequence-specific primers. The PCR products were fluorescently labeled by primer extension with 6-arboxyfluorescein (6-FAM) 5'-labeled reporter sequence-specific primer (2 min at 95 C, 20 s at 68 C and 10 min at 72 C) and these products were digested with 5U of HpaI (New England Biolabs) for 2h at 37 C. The fragments were purified using Qiaquick PCR columns (Qiagen), analyzed on an ABI 3130xL genetic analyzer (Applied Biosystems) with peak positions identified by using a set of X-rhodamine (ROX)-labeled MapMarker1000 molecular weight standards (BioVentures). The raw capillary electrophoresis data was processed using Attagraph software (Attagene).

SMILES	outcome
CC(C)(Oc1ccc(CCNC(=O)c2ccc(Cl)cc2)cc1)C(=O)O	inactive
CC(C)OC(=O)C(C)(C)Oc1ccc(C(=O)c2ccc(Cl)cc2)cc1	inactive
CC(c1cc2ccccc2s1)N(O)C(N)=O (stereo not drawn)	inactive
Cc1ccc(C)c(OCCCC(C)(C)C(=O)O)c1	inactive
Cc1cccc(Nc2cc(Cl)nc(SCC(=O)O)n2)c1C	inactive
C[C@@H]1C[C@H]2[C@@H]3CCC4=CC(=O)C=C[C@]4(C)[C@@]3(F)[C@@H](O)C[C@]2(C)[C@@]1(O)C(=O)COP(=O)(O)O	inactive
C=C(c1ccc(C(=O)O)cc1)c1cc2c(cc1C)C(C)(C)CCC2(C)C	inactive
CC(C)(Oc1ccc(Cl)cc1)C(=O)O	inactive
